From PubChem BioAssay (Tox21) come the findings set out here.

The nature of assay [1]: cAMP Responsive Elements (CRE) small molecule antagonists, cell-based qHTS assay: qHTS cell viability counter screen (AID 2060913). Also: nearly all actives have a fitted effect of over 40% in size. The gist of the method:
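Steps: cells plated and held 18 hrs at 37 C/5% CO2; compounds and NKH477 (0.25 uM final) added; 3 hrs incubation; reporter substrate read; CellTiter-Glo added to measure cytotoxicity by luminescence.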
For orientation: Quantitative high-throughput screening tests each substance at several concentrations.

A short description of assay [2]: cAMP Responsive Elements (CRE) small molecule agonists, cell-based qHTS assay: qHTS cell viability counter screen (AID 2060914).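 Also: viability read after 3 h of compound exposure; nearly all actives have a fitted effect of over 50% in size.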 In short, it runs like this:
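CRE-bla HEK 293T cells, plated 18 h at 37 °C, were exposed to compounds for 3 h at 37 °C/5% CO2. Viability was then measured in the same wells by CellTiter-Glo luminescence after 30 min at room temperature.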

Results filed as inconclusive are left out. A number with no mark means an inactive call. Active and inactive are the calls of the source. Calls follow the shape of the dose curve; as a rule, active = well fitted cell-killing curve with a large enough effect in the repeat runs; inconclusive = weak or mixed curves, or effect the other way; inactive = flat fitted curve, though single readings scatter.
Potency is read from the fitted curve at half-maximal effect.

`CCCCCCCCCO`: the Potency result in assay [1] and in assay [2] was “inactive” each time.
On to `CCCCCCC(CO)CCCC` (configuration not stated), for which the Potency result in assay [1] and in assay [2] was “inactive” in each case.
Turning to `O=C1CCC/C=C\CCCCCCCCCC1`, the Potency entry in assay [1] and in assay [2] was “inactive” in each case.
On to `CCCCOC(=O)C(C)Oc1ccc(Oc2ccc(C(F)(F)F)cn2)cc1` (configuration not stated), for which the Potency entry in assay [1] and in assay [2] was “inactive” throughout.
Regarding `CN(C)CCCO[C@@H]1[C@H]2OC(C)(C)O[C@H]2O[C@@H]1C(O)CO` (some centres not stated), the Potency result in assay [1] and in assay [2] was “inactive” in each case.
In the case of `C=C(C)C(=O)OCCOCCOC(=O)C(=C)C`, the Potency entry in assay [1] and in assay [2] was “inactive” each time.
For `Cc1ccc(Nc2ccc(O)c3c2C(=O)c2ccccc2C3=O)cc1`, the Potency entry in assay [1] and in assay [2] was “inactive” in each case.
With `CC12CCC(C(=O)C1=O)C2(C)C` (configuration not stated), the Potency result in assay [1] and in assay [2] was “inactive” in each case.
As for `CCC(=O)O[C@]1(C(=O)CCl)[C@@H](C)C[C@H]2[C@@H]3CCC4=CC(=O)C=C[C@]4(C)[C@@]3(F)[C@@H](O)C[C@@]21C`, the Potency entry in assay [1] and in assay [2] was “inactive” in each case.
For `CC[N+](CC)(CC(=O)Nc1c(C)cccc1C)Cc1ccccc1`, the Potency result in assay [1] and in assay [2] was “inactive” throughout.
For the molecule `O=C(O)c1ccc(Cl)cc1Cl`, the Potency entry in assay [1] and in assay [2] was “inactive” throughout.
Regarding `O=C(CCCN1CCN(c2ccc(F)cc2)CC1)NC1c2ccccc2CSc2ccccc21` (configuration not stated), the Potency entry in assay [1] and in assay [2] was “inactive” in each case.
As to `C[C@H]1C[C@@H](O)CC(C)(C)C1`, the Potency entry in assay [1] and in assay [2] was “inactive” in each case.
As for `O=C1CCCN1C1CCCCC1`, the Potency result in assay [1] and in assay [2] was “inactive” in each case.
For the molecule `Nc1cccc(C(F)(F)F)c1`, the Potency result in assay [1] and in assay [2] was “inactive” in each case.
With `CCC1(c2cnc[nH]2)Cc2ccccc2C1`, the Potency result in assay [1] and in assay [2] was “inactive” each time.
`CCCCCCCC/C=C\CCCCCCCC(=O)OCCOC(=O)CCCCCCC/C=C\CCCCCCCC`: the Potency entry in assay [1] and in assay [2] was “inactive” throughout.
For the molecule `COc1cc2c(cc1OC)-c1cc3ccc(OC)c(OC)c3c[n+]1CC2`, the Potency result in assay [1] and in assay [2] was “inactive” each time.
On to `CCCCCCCCSCC`, for which the Potency result in assay [1] and in assay [2] was “inactive” throughout.
`Oc1ccc(/C=C/c2cc(O)cc(O)c2)cc1`: the Potency entry in assay [1] and in assay [2] was “inactive” throughout.
Turning to `O`, the Potency entry in assay [1] and in assay [2] was “inactive” in each case.
Turning to `NC(=O)Cc1cccc(C(=O)c2ccccc2)c1N`, the Potency entry in assay [1] and in assay [2] was “inactive” throughout.
For the molecule `COc1ccc(Br)c(C)c1`, the Potency result in assay [1] and in assay [2] was “inactive” in each case.
As for `COc1cc(/C=C/C(=O)O[C@H]2CC[C@]34C[C@]35CC[C@]3(C)[C@@H]([C@H](C)CCC=C(C)C)CC[C@@]3(C)[C@@H]5CC[C@H]4C2(C)C)ccc1O`, the Potency entry in assay [1] and in assay [2] was “inactive” throughout.
In the case of `COC(C)(OC)OC`, the Potency entry in assay [1] and in assay [2] was “inactive” in each case.
Turning to `CCCCOCCOCCSC#N`, the Potency result in assay [1] and in assay [2] was “inactive” throughout.
With `C=C(C)C(=O)OCCCCCCCC(C)C`, the Potency entry in assay [1] and in assay [2] was “inactive” in each case.
Take `Cc1[nH]cnc1CN1CCc2c(c3ccccc3n2C)C1=O`: the Potency result in assay [1] and in assay [2] was “inactive” in each case.
Take `C=CN1CCCC1=O`: the Potency result in assay [1] and in assay [2] was “inactive” throughout.
For `O=C1CCCCCCCCCCC1`, the Potency result in assay [1] and in assay [2] was “inactive” throughout.
Take `O=C1NS(=O)(=O)c2ccccc21`: the Potency result in assay [1] and in assay [2] was “inactive” throughout.
Turning to `CC(C)C(=O)OC(=O)C(C)C`, the Potency entry in assay [1] and in assay [2] was “inactive” throughout.
Take `CC1=C(C)S(=O)(=O)CCS1(=O)=O`: the Potency entry in assay [1] and in assay [2] was “inactive” in each case.
For the molecule `C[N+](C)(C)CCCCCC[N+](C)(C)C`, the Potency entry in assay [1] and in assay [2] was “inactive” in each case.
For the molecule `CN(C)CCN(Cc1ccsc1)c1ccccn1`, the Potency entry in assay [1] and in assay [2] was “inactive” each time.
With `CC1CCc2c(N3CCC(O)CC3)c(F)cc3c(=O)c(C(=O)O)cn1c23` (configuration not stated), the Potency entry in assay [1] and in assay [2] was “inactive” in each case.
On to `OCCN1C[C@H](O)[C@@H](O)[C@H](O)[C@H]1CO`, for which the Potency entry in assay [1] and in assay [2] was “inactive” in each case.
Turning to `C/C=C/c1ccc(OC)c(OC)c1`, the Potency result in assay [1] and in assay [2] was “inactive” in each case.
For `CC(C)(C)NCC(O)COc1cccc2c1CCC(=O)N2` (configuration not stated), the Potency result in assay [1] and in assay [2] was “inactive” throughout.
With `CC(C)CCC(=O)CCC(C)C`, the Potency result in assay [1] and in assay [2] was “inactive” in each case.
For `Nc1nc(-c2ccccc2)c(Br)c(=O)[nH]1`, the Potency entry in assay [1] and in assay [2] was “inactive” in each case.
With `Cc1ncc(CO)c(C=O)c1O`, the Potency result in assay [1] and in assay [2] was “inactive” each time.
With `CN(C)[C@@H]1C(=O)C(C(N)=O)=C(O)[C@@]2(O)C(=O)C3=C(O)c4c(O)ccc(Cl)c4[C@@H](O)[C@H]3C[C@@H]12`, the Potency entry in assay [1] and in assay [2] was “inactive” throughout.
`O=C1CCc2ccccc2O1`: the Potency entry in assay [1] and in assay [2] was “inactive” throughout.
In the case of `C=CCNCC=C`, the Potency entry in assay [1] and in assay [2] was “inactive” each time.
Consider `O=C=Nc1ccc(Cl)c(Cl)c1`, for which the Potency entry in assay [1] and in assay [2] was “inactive” in each case.
Turning to `O=C(Cl)c1c(Cl)cccc1Cl`, the Potency entry in assay [1] and in assay [2] was “inactive” in each case.
Take `CCOB(OCC)OCC`: the Potency result in assay [1] and in assay [2] was “inactive” in each case.
On to `Cc1nc(C)c(C)nc1C`, for which the Potency result in assay [1] and in assay [2] was “inactive” in each case.
With `CCCCN`, the Potency entry in assay [1] and in assay [2] was “inactive” throughout.
Take `C=CC(=O)[O-].C=CC(=O)[O-].[Zn+2]`: the Potency result in assay [1] and in assay [2] was “inactive” each time.
Consider `OCc1cc(C(O)CNCCCCCCOCCCCc2ccccc2)ccc1O` (configuration not stated), for which the Potency result in assay [1] and in assay [2] was “inactive” throughout.
With `Cc1c(OCC(F)(F)F)ccnc1CS(=O)c1nc2ccccc2[nH]1` (configuration not stated), the Potency entry in assay [1] and in assay [2] was “inactive” each time.
As to `CCN=C1C=CC(=C(c2ccc(N(CC)CC)cc2)c2ccc(N(CC)CC)cc2)c2ccccc21`, the values for the Potency in assay [1] and in assay [2] were 48.3 µM (active) and 30.5 µM (active), respectively.
With `O=C(Nc1cccc(Cl)c1)OCC#CCCl`, the Potency result in assay [1] and in assay [2] was “inactive” in each case.
As to `Cc1ccc(O)c(N)c1`, the Potency result in assay [1] and in assay [2] was “inactive” throughout.
